From the supplement of paper PMC11732987, “Enantioselective OTUD7B fragment discovery through chemoproteomics screening and high-throughput optimisation” (Communications Chemistry, 2025)

Columns and labels:
Assay in all cases: log2 ratio of Biotin-Ahx-Ub-VS probe labelling (fragment/DMSO); higher = less target engagement (more negative = stronger competition), active = hit call of the paper (q ≤ 0.05, log2 ratio ≤ -1)
Details in all cases: compound concentration: 200 uM; treatment time: 3 h
[1] = target: T1, OTUD6B (UniProt Q8N6M0)
T1 sequence (whole entry): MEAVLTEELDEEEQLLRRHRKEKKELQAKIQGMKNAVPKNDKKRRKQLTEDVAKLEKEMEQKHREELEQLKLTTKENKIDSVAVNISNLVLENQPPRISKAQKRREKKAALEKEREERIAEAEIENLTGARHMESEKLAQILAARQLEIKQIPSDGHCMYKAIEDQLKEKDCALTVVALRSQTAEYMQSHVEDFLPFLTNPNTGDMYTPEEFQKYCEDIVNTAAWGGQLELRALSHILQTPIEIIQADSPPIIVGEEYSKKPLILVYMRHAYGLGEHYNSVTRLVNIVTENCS
Outline: (§1)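 Fragment (200 µM) or vehicle was incubated for 3 h with triplicate HEK293T lysate samples of 495 µg, which were then treated with Biotin-Ahx-Ub-VS at 0.5 µM final for 1 h. Labelled DUBs were enriched on NeutrAvidin, digested with LysC and trypsin, and analysed by diaPASEF LC-MS/MS. Values are average log2 fragment/vehicle ratios from an unpaired t-test on global-median-normalised Spectronaut label-free quantities, using proteins with ≥2 unique peptides.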

[2] = target: T2, OTUD7B (UniProt Q6GQQ9)
T2 sequence (whole entry): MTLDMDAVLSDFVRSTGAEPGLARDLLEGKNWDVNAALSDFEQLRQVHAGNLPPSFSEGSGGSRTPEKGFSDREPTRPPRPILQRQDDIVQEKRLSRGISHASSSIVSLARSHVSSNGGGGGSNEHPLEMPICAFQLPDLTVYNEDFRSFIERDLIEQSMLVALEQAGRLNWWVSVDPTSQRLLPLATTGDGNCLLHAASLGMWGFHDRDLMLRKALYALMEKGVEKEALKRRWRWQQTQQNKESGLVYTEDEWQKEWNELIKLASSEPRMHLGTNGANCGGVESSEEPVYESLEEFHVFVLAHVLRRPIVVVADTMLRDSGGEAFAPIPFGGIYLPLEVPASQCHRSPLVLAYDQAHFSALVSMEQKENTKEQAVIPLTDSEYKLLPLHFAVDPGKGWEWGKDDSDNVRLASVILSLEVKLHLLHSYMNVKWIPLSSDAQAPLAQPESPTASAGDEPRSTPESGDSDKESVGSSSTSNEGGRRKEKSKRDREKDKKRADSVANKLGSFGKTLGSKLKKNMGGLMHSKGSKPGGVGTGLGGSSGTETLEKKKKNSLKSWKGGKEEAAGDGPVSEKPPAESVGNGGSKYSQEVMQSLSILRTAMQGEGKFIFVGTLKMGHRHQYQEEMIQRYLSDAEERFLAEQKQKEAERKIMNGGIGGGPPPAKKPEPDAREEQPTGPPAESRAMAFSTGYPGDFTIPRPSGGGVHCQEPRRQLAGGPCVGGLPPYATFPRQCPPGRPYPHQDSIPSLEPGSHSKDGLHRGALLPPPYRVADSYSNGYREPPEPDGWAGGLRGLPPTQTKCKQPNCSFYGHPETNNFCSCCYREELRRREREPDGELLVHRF
Outline: as §1

[3] = target: PRPF8 (UniProt Q6P2Q9)
Outline: as §1

[4] = target: T3, PSMD7 (UniProt P51665)
T3 sequence (whole entry): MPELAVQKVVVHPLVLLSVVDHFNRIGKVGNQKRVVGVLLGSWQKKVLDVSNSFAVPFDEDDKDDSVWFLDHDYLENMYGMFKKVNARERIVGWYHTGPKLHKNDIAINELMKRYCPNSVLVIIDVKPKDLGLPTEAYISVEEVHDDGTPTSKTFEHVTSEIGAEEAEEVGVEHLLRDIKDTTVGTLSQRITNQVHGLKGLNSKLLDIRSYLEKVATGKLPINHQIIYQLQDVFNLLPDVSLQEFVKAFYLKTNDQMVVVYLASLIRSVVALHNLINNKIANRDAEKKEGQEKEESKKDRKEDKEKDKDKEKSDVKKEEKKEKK
Outline: as §1

[5] = target: UCHL1 (UniProt P09936)
Outline: as §1

[6] = target: T4, UCHL3 (UniProt P15374)
T4 sequence (whole entry): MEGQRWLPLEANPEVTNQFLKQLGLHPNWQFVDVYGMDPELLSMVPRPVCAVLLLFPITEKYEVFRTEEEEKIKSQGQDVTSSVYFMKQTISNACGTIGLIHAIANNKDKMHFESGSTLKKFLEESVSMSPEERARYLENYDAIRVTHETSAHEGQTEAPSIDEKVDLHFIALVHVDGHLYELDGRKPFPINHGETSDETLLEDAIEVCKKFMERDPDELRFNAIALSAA
Outline: as §1

[7] = target: T5, UCHL5 (UniProt Q9Y5K5)
T5 sequence (whole entry): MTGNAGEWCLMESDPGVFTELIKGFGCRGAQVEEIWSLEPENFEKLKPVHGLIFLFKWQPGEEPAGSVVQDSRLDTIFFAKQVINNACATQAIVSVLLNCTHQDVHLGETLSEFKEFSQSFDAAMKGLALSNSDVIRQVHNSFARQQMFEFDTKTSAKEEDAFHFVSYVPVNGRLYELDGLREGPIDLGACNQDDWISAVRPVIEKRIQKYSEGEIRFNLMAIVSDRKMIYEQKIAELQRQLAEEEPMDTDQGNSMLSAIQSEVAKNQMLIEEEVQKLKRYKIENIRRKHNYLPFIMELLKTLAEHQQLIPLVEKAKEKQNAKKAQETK
Outline: as §1

[8] = target: USP10 (UniProt Q14694)
Outline: as §1

[9] = target: T6, USP15 (UniProt Q9Y4E8)
T6 sequence (whole entry): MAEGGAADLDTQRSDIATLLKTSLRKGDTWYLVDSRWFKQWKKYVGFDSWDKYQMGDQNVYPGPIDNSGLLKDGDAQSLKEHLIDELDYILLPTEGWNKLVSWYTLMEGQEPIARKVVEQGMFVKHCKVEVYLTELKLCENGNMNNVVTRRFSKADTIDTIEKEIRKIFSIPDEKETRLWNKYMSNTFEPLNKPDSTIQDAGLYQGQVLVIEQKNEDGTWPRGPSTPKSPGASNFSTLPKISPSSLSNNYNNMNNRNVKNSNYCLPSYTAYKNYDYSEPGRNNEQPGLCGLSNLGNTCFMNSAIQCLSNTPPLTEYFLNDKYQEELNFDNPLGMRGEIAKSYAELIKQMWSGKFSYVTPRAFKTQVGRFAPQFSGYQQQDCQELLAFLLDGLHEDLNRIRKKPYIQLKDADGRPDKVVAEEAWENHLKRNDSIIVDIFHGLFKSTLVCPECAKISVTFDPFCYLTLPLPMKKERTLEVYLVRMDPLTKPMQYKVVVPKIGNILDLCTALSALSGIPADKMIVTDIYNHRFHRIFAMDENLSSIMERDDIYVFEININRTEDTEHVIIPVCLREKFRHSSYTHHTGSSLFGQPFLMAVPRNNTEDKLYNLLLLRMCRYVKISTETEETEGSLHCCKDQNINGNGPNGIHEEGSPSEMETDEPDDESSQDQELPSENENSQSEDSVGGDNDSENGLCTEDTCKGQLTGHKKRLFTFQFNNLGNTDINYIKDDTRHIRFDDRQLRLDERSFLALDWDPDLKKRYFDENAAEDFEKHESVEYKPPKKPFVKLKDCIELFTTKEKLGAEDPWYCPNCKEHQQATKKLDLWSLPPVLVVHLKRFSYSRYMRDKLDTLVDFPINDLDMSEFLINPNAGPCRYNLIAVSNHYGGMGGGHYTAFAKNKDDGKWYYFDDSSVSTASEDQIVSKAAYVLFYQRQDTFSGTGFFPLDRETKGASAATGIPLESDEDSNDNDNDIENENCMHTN
Outline: as §1

[10] = target: USP16 (UniProt Q9Y5T5)
Outline: as §1

Measured: log2 ratio of Biotin-Ahx-Ub-VS probe labelling

Sequence of USP10 (Q14694 whole entry): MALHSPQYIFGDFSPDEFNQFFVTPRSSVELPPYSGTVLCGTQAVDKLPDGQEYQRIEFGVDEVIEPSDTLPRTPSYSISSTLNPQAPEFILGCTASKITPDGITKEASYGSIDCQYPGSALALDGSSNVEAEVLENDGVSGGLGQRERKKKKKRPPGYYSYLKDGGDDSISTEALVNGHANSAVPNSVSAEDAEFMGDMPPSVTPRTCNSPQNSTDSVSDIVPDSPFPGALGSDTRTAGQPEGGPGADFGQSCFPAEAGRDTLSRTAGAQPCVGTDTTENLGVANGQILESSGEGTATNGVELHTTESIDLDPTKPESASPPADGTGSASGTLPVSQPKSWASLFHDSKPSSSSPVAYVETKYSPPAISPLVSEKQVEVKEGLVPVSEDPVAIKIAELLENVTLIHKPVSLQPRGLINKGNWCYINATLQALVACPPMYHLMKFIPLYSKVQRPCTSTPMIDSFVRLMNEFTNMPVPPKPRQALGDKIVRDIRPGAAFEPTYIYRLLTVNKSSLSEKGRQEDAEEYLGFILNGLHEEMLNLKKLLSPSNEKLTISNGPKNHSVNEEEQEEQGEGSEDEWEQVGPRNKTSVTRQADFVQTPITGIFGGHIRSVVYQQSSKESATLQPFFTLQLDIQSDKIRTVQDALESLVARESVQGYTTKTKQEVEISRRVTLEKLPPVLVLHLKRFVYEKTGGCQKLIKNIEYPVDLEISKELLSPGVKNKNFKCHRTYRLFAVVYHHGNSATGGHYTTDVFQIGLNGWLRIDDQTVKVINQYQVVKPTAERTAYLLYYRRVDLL
Sequence of UCHL1 (P09936 whole entry, looked up): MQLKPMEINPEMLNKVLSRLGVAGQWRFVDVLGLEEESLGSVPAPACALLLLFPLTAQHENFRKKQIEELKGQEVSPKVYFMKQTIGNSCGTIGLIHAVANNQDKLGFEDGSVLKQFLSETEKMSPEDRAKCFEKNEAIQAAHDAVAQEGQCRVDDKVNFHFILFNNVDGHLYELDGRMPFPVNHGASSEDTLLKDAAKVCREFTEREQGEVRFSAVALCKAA
Sequence of USP16 (Q9Y5T5 whole entry, looked up): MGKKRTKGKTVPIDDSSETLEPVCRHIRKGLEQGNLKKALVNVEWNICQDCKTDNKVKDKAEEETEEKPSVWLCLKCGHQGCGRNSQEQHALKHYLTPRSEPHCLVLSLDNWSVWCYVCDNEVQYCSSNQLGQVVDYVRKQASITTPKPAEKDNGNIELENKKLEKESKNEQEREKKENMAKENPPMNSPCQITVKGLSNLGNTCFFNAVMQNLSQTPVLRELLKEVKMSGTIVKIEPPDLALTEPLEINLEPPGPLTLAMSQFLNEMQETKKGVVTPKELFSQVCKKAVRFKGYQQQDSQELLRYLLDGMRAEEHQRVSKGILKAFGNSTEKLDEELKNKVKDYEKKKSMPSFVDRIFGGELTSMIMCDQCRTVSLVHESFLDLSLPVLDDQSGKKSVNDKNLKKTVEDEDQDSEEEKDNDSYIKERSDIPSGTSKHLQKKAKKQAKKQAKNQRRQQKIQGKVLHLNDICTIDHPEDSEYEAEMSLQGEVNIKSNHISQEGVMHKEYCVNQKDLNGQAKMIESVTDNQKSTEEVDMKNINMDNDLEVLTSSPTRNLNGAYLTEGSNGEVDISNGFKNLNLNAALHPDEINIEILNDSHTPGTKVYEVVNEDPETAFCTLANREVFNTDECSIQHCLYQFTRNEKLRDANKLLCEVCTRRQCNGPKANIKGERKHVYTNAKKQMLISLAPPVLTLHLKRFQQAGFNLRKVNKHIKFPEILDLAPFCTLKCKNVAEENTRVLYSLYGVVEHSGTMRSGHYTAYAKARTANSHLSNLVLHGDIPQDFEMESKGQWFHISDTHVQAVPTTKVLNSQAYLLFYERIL

Cl.O=C(CCl)NCCc1ncc(F)cc1F
inactive: [1] -0.346 | [2] -0.663 | [3] -0.0362 | [4] -0.45 | [6] 0.191 | [7] -0.376 | [8] -0.075 | [9] -0.3 | [10] -0.0122
active: [5] -1.7
